DT40 TDP1 CPT: growth inhibition of DT40 Tdp1-/-;hTDP1 cells with camptothecin (screen for TDP1 inhibitors). chicken DT40 Tdp1-/-;hTDP1 cells + 20 nM CPT, ATP luminescence, 48 h. Potency, µM (top dose mostly 46.2 µM), most hits filed as inhibitors. 420,000 compounds, 12% hits. AID 686979; further: nearly all actives have a fitted effect of over 55% in size
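Cell growth measured by CellTiter-Glo luminescence after a minimum 48 h, 37 C compound exposure with 20 nM CPT in Tdp1-knockout DT40 cells stably expressing hTDP1, seeded 400/well; qHTS titration format.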
TDP1 block: TDP1 (human) enzyme inhibition; Q9NUW8; recombinant TDP1, AlphaScreen DNA substrate cleavage; Potency, µM (highest dose often 130 µM), actives largely listed as inhibitors; 350,000 compounds, 0.28% hits; AID 485290; further: nearly all actives have a fitted effect of over 40% in size
Target sequence (Q9NUW8 whole entry, looked up): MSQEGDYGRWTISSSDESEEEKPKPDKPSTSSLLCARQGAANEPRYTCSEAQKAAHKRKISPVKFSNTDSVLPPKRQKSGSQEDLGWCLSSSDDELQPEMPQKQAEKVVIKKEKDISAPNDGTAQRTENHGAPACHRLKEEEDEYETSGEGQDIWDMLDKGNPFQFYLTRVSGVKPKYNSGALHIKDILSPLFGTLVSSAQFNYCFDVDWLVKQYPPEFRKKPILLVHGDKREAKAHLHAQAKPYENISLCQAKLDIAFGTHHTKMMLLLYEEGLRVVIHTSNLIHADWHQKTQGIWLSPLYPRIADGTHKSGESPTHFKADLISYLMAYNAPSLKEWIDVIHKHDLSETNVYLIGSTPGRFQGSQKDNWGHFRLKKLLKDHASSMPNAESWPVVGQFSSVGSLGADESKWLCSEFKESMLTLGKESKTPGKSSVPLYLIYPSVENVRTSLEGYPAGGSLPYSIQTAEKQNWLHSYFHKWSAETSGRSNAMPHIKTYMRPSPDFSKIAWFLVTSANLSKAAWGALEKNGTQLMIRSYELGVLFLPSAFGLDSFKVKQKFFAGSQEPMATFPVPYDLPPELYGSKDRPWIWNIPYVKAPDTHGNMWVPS
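Steps: enzyme plus compound, 15 min RT; add biotin/phosphotyrosine-FITC oligonucleotide (15 nM final), react 5 min; add donor/acceptor beads (10 ug/ml final), 10 min; read AlphaScreen. Tdp1 at 1 nM final.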
ClpP mod: qHTS Assay for Activators of ClpP | Potency, µM (highest dose often 57.5 µM) | purified B. subtilis ClpP, FRET peptide cleavage, 20 min | AID 651965, 2013 | ATP-dependent Clp protease proteolytic subunit (Bacillus subtilis (strain 168)), P80244 | 340,000 compounds, 1.9% hits; active means well fitted falling curve with a large enough effect; inconclusive means small, poorly fitted or top-dose-only effect; inactive means no such curve, though single readings can be large or run the other way; further: the source files actives as falling curves though it sought activators and does not explain the sign; nearly all actives have a fitted effect of over 65% in size
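ClpP 10 microg/mL final, pH 8 Tris/KCl buffer with BSA, glycerol, Tween-20; compound pinned in; FRET-FV substrate; RT 20 min; Ex320/Em430; ΔFRET vs ADEP 5.8 microM, DMSO, no enzyme.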
DT40 TDP1 no CPT: qHTS for Inhibitors of human tyrosyl-DNA phosphodiesterase 1 (TDP1): qHTS in cells in absence of CPT; DT40 Tdp1-/- hTDP1 cells, no CPT, ATP luminescence, 48 h; Potency, µM (titrated, usually from 46.2 µM), hits mostly inhibitors; 420,000 compounds, 15% hits; further: nearly all actives have a fitted effect of over 55% in size
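Luminescent ATP content (CellTiter-Glo) served as the growth readout. Knockout chicken DT40 cells expressing human TDP1 were exposed to compounds without camptothecin for a minimum 48 hr at 37 °C.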
A number is an active result; - = inactive; ? = inconclusive; . = no result given; ! = not confirmed by another sample. This is a sample that favours compounds with a hit; in the whole collection about 17% have one here. Unless noted, the call rests on the fitted dose curve; in most records, active means well fitted curve in the direction sought with a large enough effect; inconclusive means small, poorly fitted or top-dose-only effect, or another doubt; inactive means no such curve, though single readings can be large; an effect the other way counts as inactive or inconclusive.

SMILES	DT40 TDP1 CPT	TDP1 block	ClpP mod	DT40 TDP1 no CPT
CC1CCN(CCCCOc2ccc(Cl)cc2)CC1	-	.	.	-
CCCCNC(=O)c1nn2c(C(F)(F)F)cc(-c3ccc(OC)cc3)nc2c1Br	23µM	.	.	?
CC(C)[C@H]1COCCS(=O)(=O)N1Cc1ccccc1-c1ccc(C(C)(C)C)cc1	?	-	-	?
Oc1ccccc1-c1nnc(COc2ccc(Cl)cc2Cl)o1	20.6µM	-	?	?
CCN(CC(=O)NCc1cccs1)C(=O)c1ccc(-c2ccccc2F)o1	?	-	-	18µM
CN(C)c1ccc(C(CNS(=O)(=O)c2ccc(F)cc2)c2c[nH]c3ccccc23)cc1 (stereo not given)	?	-	-	15µM
Cc1ccc(S(=O)(=O)c2cn(Cc3ccccc3)c3cc(N4CCCC4)c(F)cc3c2=O)cc1	5.8µM	-	?	5.8µM
O=c1[nH]cnc(O)c1C(c1ccc([N+](=O)[O-])cc1)c1c(O)nc[nH]c1=O	-	.	-	-
COc1cccc(CNC(=O)Cn2c(=O)oc3cc(S(=O)(=O)N4CCCC4)ccc32)c1	?	-	-	23µM
Cc1nn(Cc2c(F)c(F)c(F)c(F)c2F)c(C)c1NC(=O)c1nn(C)c(C)c1Br	?	-	-	?
c1ccc(CNc2cc(-c3ccoc3)ncn2)cc1	-	.	.	-
CN(C)c1ncc2nc(CCc3ccccc3)c(=O)n(CCC#N)c2n1	-	.	.	-
COc1ccc(CS(=O)(=O)CC2(O)CCN(C(=O)c3cccc(C(F)(F)F)c3)CC2)cc1	-	-	-	-
CCc1nc2ccc(C(=O)Nc3cc(-c4ccccc4)ccc3OC)cn2c1N(C)C(=O)c1cccc(OC)c1	?	.	?	18.4µM
COc1ccc(NC2CCCN(C(=O)c3cccs3)C2)cc1 (stereo not given)	-	-	-	-
O=C(Cc1ccccc1F)Nc1cc(S(=O)(=O)N2CCCCC2)ccc1N1CCOCC1	21µM	.	-	16µM
CCc1nc2ccc(C(=O)NC(C)(C)C)cn2c1N(CC)Cc1cccc(Br)c1	18.4µM	.	-	16.4µM
Cc1c(C(=O)OC2CCCC2C)[nH]c2c1C(=O)CCC2 (stereo not given)	20.6µM	-	-	?
COc1ccc(C(=O)NC(=S)NNC(=O)c2ccccc2O)cc1	15µM	.	-	12µM
Cc1ccc(S(=O)(=O)NCc2ccccc2)cc1C(=O)NCC(=O)Nc1c(C)cccc1C	?	.	-	21µM
Cc1ccc(-c2nc(CS(=O)(=O)CC(=O)N3CCN(c4ccccc4)CC3)c(C)o2)cc1	?	-	-	23µM
CSc1cccc(NC(=O)CN2CCN(Cc3ccccc3C)S2(=O)=O)c1	?	-	-	?
O=C(O)CCSCC(=O)c1ccc2c(c1)OCCO2	-	-	-	-
Cc1ccc(NC2CCCN(C(=O)CSc3ccncc3)C2)cc1C (stereo not given)	-	-	-	?
COc1cccc(N2CCN(c3ncnc4c3[nH]c3ccc(F)cc34)CC2C)c1 (stereo not given)	1.6µM	-	-	1.6µM
SMILES	DT40 TDP1 CPT	TDP1 block	ClpP mod	DT40 TDP1 no CPT
CCc1ccc2oc(C(=O)Nc3nc(-c4ccccc4)ns3)c(C)c2c1	-	-	25.1µM	-
CCCCOc1cc(C)nc(NCc2ccccc2)n1	4.11µM	-	?	16.4µM
COC(=O)[C@H]1C[C@H](OC(=O)Nc2c(C)noc2C)[C@@]2(O)CN(S(=O)(=O)c3ccc(C)cc3)CC2[C@H]1C(=O)OC (stereo not given in full)	-	.	-	?
CCOc1ccc(N(CC(=O)Nc2nccs2)S(=O)(=O)c2c(C)[nH]c(=O)[nH]c2=O)cc1	-	-	-	-
COC(=O)c1cc(C(=O)OCC(=O)NC(=O)c2ccccc2)cc([N+](=O)[O-])c1	-	-	.	-
O=c1c(OC2OC(CO)C(O)C(O)C2OC2OC(CO)C(O)C(O)C2OC2OC(CO)C(O)C(O)C2O)c(-c2ccc(O)c(O)c2)oc2cc(O)cc(O)c12 (stereo not given)	15µM	.	-	21µM
COc1ccc(OC)c(-c2nnc3n(Cc4ccc(C)cc4)c(=O)c4ccccc4n23)c1	10.3µM	-	-	18.4µM
Cc1ccc(S(=O)(=O)N2CCC(=O)N(C(COCc3cccc(Cl)c3)Cc3ccccc3)CC2)cc1 (stereo not given)	-	-	-	18µM
Cc1ccc(-c2nn3c(C)nnc3s2)cc1NC(=O)c1ccc(OC(C)C)cc1	13µM	-	-	?
Cc1cc(NC(=O)c2cc3n(n2)C(C(F)(F)F)CC(c2ccco2)N3)n(-c2ccccc2)n1 (stereo not given)	?	-	-	15µM
Cc1cc2ccccc2c[n+]1CC(=O)c1ccc(F)cc1	?	.	-	13µM
Cc1nnc(SCC(=O)c2ccc(C(C)C)cc2)s1	?	-	-	?
CN(Cc1ccccn1)C(=O)c1cc(COc2ccc(F)cc2Cl)on1	?	.	-	23µM
COc1cccc(/C=N/NC(=O)CNC(=O)c2ccc(S(=O)(=O)N3CCCC3)cc2)c1OC	-	-	-	-

High-throughput results deposited in PubChem BioAssay by National Center for Advancing Translational Sciences (NCATS).
